Screening data as filed in PubChem BioAssay.
Pol kappa inh = blocks human DNA polymerase kappa activity; Q9UBT6; purified Pol kappa, fluorescent DNA synthesis assay, 10 min; Potency, µM (doses to about 107 µM), for inactives: at the top dose activity, negative = inhibition, usual class: inhibitors; 400,000 tested, 0.53% active; AID 588579; also: potency is read from the fitted curve at half-maximal effect; % is scaled to controls: 0 for no effect and ±100 for the full control effect
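Kinetic fluorescence readout at 0 and 10 min followed reaction start with substrate at 50 nM final. Beforehand, enzyme (10 nM Pol kappa) stood 15 min with compound at room temperature; buffer-only wells were negative controls.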
POLI inh = DNA polymerase iota (human) inhibition | Potency, µM (top dose mostly 115 µM), inactives show top-dose activity, negative = inhibition, usual class: inhibitors | 390,000 tested, 1% active | Pol iota fluorescent replication assay, 10 min | Q9UNA4; also: potency is read from the fitted curve at half-maximal effect
Target sequence (Q9UNA4 whole entry, looked up): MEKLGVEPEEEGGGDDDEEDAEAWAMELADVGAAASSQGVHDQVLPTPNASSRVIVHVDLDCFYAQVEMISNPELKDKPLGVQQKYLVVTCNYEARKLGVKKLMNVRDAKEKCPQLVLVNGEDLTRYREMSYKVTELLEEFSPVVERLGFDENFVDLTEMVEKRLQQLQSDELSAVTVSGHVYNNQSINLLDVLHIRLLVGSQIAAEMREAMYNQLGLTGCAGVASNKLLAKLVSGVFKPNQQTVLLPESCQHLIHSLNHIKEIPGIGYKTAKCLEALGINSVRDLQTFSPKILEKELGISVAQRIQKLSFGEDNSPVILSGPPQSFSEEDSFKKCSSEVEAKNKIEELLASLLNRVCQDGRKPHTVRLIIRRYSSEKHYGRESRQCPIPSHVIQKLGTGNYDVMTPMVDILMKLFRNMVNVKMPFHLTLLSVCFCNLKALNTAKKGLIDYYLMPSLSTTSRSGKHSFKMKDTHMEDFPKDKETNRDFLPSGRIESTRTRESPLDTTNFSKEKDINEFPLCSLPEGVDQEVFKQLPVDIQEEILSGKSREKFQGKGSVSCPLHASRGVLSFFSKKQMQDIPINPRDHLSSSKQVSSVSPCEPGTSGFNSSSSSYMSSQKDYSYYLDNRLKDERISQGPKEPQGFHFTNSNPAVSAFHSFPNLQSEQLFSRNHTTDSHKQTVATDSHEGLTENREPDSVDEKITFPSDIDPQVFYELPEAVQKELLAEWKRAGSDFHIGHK
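Fluorescent replication assay read twice, at 0 min and 10 min after adding 50 nM (final) substrate. Enzyme (10 nM) and compounds were first incubated 15 min at room temperature; enzyme-free buffer wells were negative controls.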
Pol beta inh = blocks human DNA polymerase beta activity. P06746. Pol beta primer extension/strand displacement, fluorescence kinetic. Potency, µM (series often up to 114 µM), without a hit: at the highest dose activity change, negative = inhibition, usual class: inhibitors. 340,000 tested, 1.3% active. AID 485314; also: potency is read from the fitted curve at half-maximal effect; % is scaled to controls: 0 for no effect and ±100 for the full control effect
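Curves were derived by four-parameter Hill fits of normalized qHTS data. The kinetic fluorescent primer-extension read was taken at 0 and 10 min after 50 nM substrate, following a 15 min room-temperature preincubation of 10 nM enzyme with compounds.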
Pol eta inh = DNA polymerase eta (human) inhibition; 390,000 tested, 1.2% active; Q9Y253; Potency, µM (highest dose often 114 µM), inactives show at the highest dose activity change, negative = inhibition, hits mostly inhibitors; recombinant Pol eta, fluorescent DNA replication assay; also: potency is read from the fitted curve at half-maximal effect; % is scaled to controls: 0 for no effect and ±100 for the full control effect
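Fluorescent replication assay: 50 nM final substrate added after a 15 min room-temperature compound preincubation with 10 nM enzyme. Signal taken at 0 min and again at 10 min.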
PI5P4Ka inh = blocks human PI5P4K alpha kinase activity; PI5P4Kalpha enzyme, ADP-Glo luminescence, 60 min; stronger effect = lower value; max response, %; 330,000 tested, 1.2% active; P48426; AID 652105; active = max response of -50% or lower; inconclusive = between -30% and -50%; inactive = -30% or higher; also: value at the top dose of about 77 µM; % is scaled to controls: 0 for no effect and ±100 for the full control effect
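ADP-Glo luminescence end-point read after a 60 min room-temperature kinase reaction of PI5P4Kalpha plus substrate, initiated with ATP at 5 microM final. Buffer: 0.038 M HEPES pH 7.4, EGTA, 0.1% CHAPS, 5% DMSO.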
WRN helicase inh = blocks human WRN helicase. Q14191. 360,000 tested, 0.46% active. WRN helicase unwinding, fluorescent forked duplex, kinetic. Potency, µM (series often up to 114 µM), without a hit: at the top dose activity change, negative = inhibition, most hits filed as inhibitors; also: potency is read from the fitted curve at half-maximal effect; % is scaled to controls: 0 for no effect and ±100 for the full control effect; nearly all actives have a fitted effect of over 55% in size
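Kinetic fluorescence helicase assay: unwinding of a quenched forked DNA duplex (100 nM final) with 2 mM ATP final raises red fluorescence (525/598 nm). Compounds sat 15 min at room temperature with 20 nM WRN beforehand.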
* = called active by the depositor; ? = inconclusive; . = no result given; ! = a repeat was not active; [ ] = dose if it differs, or a comment. This is a sample that favours compounds with a hit; in the whole collection about 2.8% have one here. Unless noted, calls follow the shape of the dose curve; as a rule, active = well fitted curve in the direction sought with a large enough effect; inconclusive = small, poorly fitted or top-dose-only effect, or another doubt; inactive = no such curve, though single readings can be large; an effect the other way counts as inactive or inconclusive.

SMILES | Pol kappa inh | POLI inh | Pol beta inh | Pol eta inh | PI5P4Ka inh | WRN helicase inh
O=C(Cn1ncc(Cl)c(Cl)c1=O)NC(=O)NC1CCCCC1 | -15% | ? | . | ? | -50* | -5%[11.6 µM]
Cc1ccc(-c2c[n+](Cc3ccc(Cl)c(Cl)c3)c3n2CCC3)cc1 | -5% | 15% | -14% | -4% | 5 | -14%
OC(Cc1cccc(C=NN2CCOCC2)n1)(C(F)(F)F)C(F)(F)F | . | . | . | -7% | 2 | -4%
CN(C)S(=O)(=O)NCC1CCCN(Cc2cc3ccccc3s2)C1 (stereo unspecified) | -8% | 5% | . | -13% | 0 | 0%
O=C(Nc1nnc(-c2ccc(Cl)cc2)o1)Nc1ccccc1Cl | -1% | 5% | 15% | 10% | -4 | 3%
O=C(/C=C/c1c(Cl)cccc1Cl)N1CCOCC1 | -13% | 19% | 28% | -4% | -2 | 1%
Cc1nc2ccccc2n1CCc1nc2c3ccccc3nc(SCC(=O)Nc3ccc(C(C)C)cc3)n2n1 | -4%[60.1 µM] | ? | 0% | -23% | . | .
Cc1nc2ccc(C(=O)N/N=C/c3ccccc3O)cc2[nH]1 | -30% | ? | 20µM* | -15% | -5 | -12%
N#CC1=C(N)Oc2n[nH]c(-c3ccncc3)c2C1c1ccsc1 (stereo unspecified) | -14% | -6% | -1% | -16% | . | -12%
Nc1c(Br)cc(Br)c2cccnc12 | 4% | 8.9µM* | . | . | . | .
COCCNC(=O)C(c1ccc(C)o1)N(CC1CCCO1)C(=O)Cn1nnc2ccccc21 (stereo unspecified) | -1% | 8% | -2% | -5% | 0 | 5%
C=C1c2cccc(O)c2C(O)=C2C(=O)[C@]3(O)C(O)=C(C(N)=O)C(=O)C(N(C)C)C3C(O)C12 (stereo partly specified) | 4µM* | . | . | . | . | .
COc1cc2nc(N3CCCN(C)CC3)nc(NC3CCN(Cc4ccccc4)CC3)c2cc1OC | ? | -11% | . | . | . | .
COc1cc(/C=C(\C#N)C(=O)Nc2ccccn2)ccc1O | 2% | 63% | 27% | -20% | -52* | -20%
CC(C)(C)NC(=S)N/N=C/c1cc(Br)c(O)c(Br)c1 | -10% | ? | -23% | -18% | -91* | -8%
Cc1ccc2nc(COc3ccccc3NC(=O)c3ccc(F)cc3)cc(=O)n2c1 | -15%[60.1 µM] | 89µM* | ? | -10% | . | .
O=C(CN(CC1CCCO1)C(=O)CCC(=O)Nc1ccccn1)NCC1CCCO1 (stereo unspecified) | -2% | 19% | 18% | -14% | -7 | 7%
N#CC1=C(N)OC2=C(CCC/C2=C/c2ccoc2)C1c1ccoc1 (stereo unspecified) | . | . | 14µM* | . | . | .
CCN(C(=O)CSc1nc2cc(C(=O)O)ccc2c(=O)n1Cc1ccccc1)c1ccccc1 | -4% | 16% | -2% | -1% | -53* | -1%
O=C(O)CSc1ncnc2sc3c(c12)CCC3 | -18% | -6% | ? | ? | -68* | -9%
COc1ccc(C(=O)c2ccc(O)cc2)c(O)c1O | 2.2µM* | . | . | . | . | .
COc1ccc(OC)c(/C=N\NC(=O)c2ccc(-c3ccccc3)cc2)c1 | -9% | 27% | 8% | -6% | -7 | -20%
O=C(/C=C/c1ccccc1)c1cc(Br)ccc(=O)c1O | 40µM* | 3.2µM* | ? | ? | -25 | ?
CCC(CC)C(=O)NC1CC(=O)N(c2ccc3c(c2)OCCO3)C1 (stereo unspecified) | -7%[60.1 µM] | 7% | -2% | -5% | . | .
CC(=O)Nc1cccc(-c2cc(NC=O)c3ncc(-c4cccc(C(C)=O)c4)n3c2)c1 | . | . | . | . | -55* | -19%[57.1 µM]
Cc1c(CNC(C)CCc2ccccc2)c(C(=O)O)c(C)n1Cc1ccc(F)cc1Cl (stereo unspecified) | -12% | 22% | -20% | -10% | . | .
COc1ccc(Nc2nc(N3CCCCC3)c3ccccc3n2)cc1 | -17% | 11% | 12% | -13% | 1 | -4%[57.1 µM]
